The results in this text go back to PubChem BioAssay (NCI).

Test systems include SR leukemia; RPMI-8226 leukemia; OVCAR-8 ovarian; OVCAR-5 ovarian; SK-OV-3 ovarian; IGROV1 ovarian; OVCAR-3 ovarian; HS 578T breast; NCI/ADR-RES ovarian; OVCAR-4 ovarian.
Common to all, as to experiment: NCI-60 one-dose screen, 48 h (100 = growth as untreated, 0 = no growth, -100 = all killed)
Conditions in all cases: 10 µM unless noted

Each structure is given as a SMILES string. The panel holds about 83,000 compounds, 20% with a hit somewhere; the sample as a whole holds those more often.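 Each cell line was grown in a 96-well plate and treated with one concentration of compound for 48 hours. Values below 10 were considered active.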 Unmarked numbers belong to inactive results. Active and inactive are the calls of the source.

`NC(=S)N/N=C/c1ccc(OC(=O)COc2cc(Cl)c(Cl)cc2Cl)cn1`: the growth is 1.38% (active) in the assay with SR leukemia; 76.4% with RPMI-8226 leukemia; 26.1% in the assay with OVCAR-8 ovarian; 115% in the assay on OVCAR-5 ovarian; 99.5% in the assay on SK-OV-3 ovarian; 63.8% in the assay on IGROV1 ovarian. The results for the growth in the assay with OVCAR-3 ovarian, in the assay on HS 578T breast and with NCI/ADR-RES ovarian were 59.2%, 114% and 26.9%, respectively.

For `CC(=O)c1c(C)[nH]c(-c2nc3ccc(N4CCN(C)CC4)cc3[nH]2)c1-c1ccccc1`, the growth is 28.4% in the assay with SR leukemia; 3.67% (active) with RPMI-8226 leukemia; 45.6% in the assay with OVCAR-8 ovarian; 34.8% in the assay on OVCAR-5 ovarian; 20.5% in the assay with SK-OV-3 ovarian; 23.8% with IGROV1 ovarian. Also, the growth is 28.8% with OVCAR-3 ovarian, 9.13% (active) in the assay with HS 578T breast and 36.3% with NCI/ADR-RES ovarian.

`C#CCNC(=O)[C@H](Cc1ccccc1)NC(=O)[C@]12CC[C@@H](C(=C)C)[C@@H]1[C@H]1CC[C@@H]3[C@@]4(C)Cc5c([nH]c6ccccc56)C(C)(C)[C@@H]4CC[C@@]3(C)[C@]1(C)CC2`: the growth is 88.5% with SR leukemia; 82.9% in the assay on RPMI-8226 leukemia; 96.5% in the assay with OVCAR-8 ovarian; 95.8% in the assay with OVCAR-5 ovarian; 95.4% with SK-OV-3 ovarian; 110% with IGROV1 ovarian. In addition, the growth with OVCAR-3 ovarian is 96.5%; in the assay on HS 578T breast, 113%; in the assay with NCI/ADR-RES ovarian it was 97.2%.

`COc1ccc(/C=C2\COc3ccc(-c4ccccc4)cc3C2=O)cc1O`: the growth in the assay with SR leukemia is -10.8% (active); in the assay on RPMI-8226 leukemia, -21.6% (active); in the assay on OVCAR-8 ovarian, 13.1%; in the assay on OVCAR-5 ovarian, 53.7%; with SK-OV-3 ovarian, 57.6%; in the assay with IGROV1 ovarian, 7.03% (active). Moreover, the values for the growth in the assay with OVCAR-3 ovarian, with HS 578T breast and in the assay on NCI/ADR-RES ovarian were 2.7% (active), -1.69% (active) and 22.6%, respectively.

`CN1CCN(c2c(F)cc(NC3=C(Cl)C(=O)c4ncccc4C3=O)cc2F)CC1`: the growth with SR leukemia was 4.88% (active); in the assay with RPMI-8226 leukemia, 67.1%; in the assay on OVCAR-8 ovarian it was 78.1%; in the assay with OVCAR-5 ovarian, 105%; with SK-OV-3 ovarian, 101%; in the assay with IGROV1 ovarian, 57.4%. Moreover, the growth with OVCAR-3 ovarian is -28% (active); with HS 578T breast, 97.2%; with NCI/ADR-RES ovarian, 89.7%.

In the case of `Cc1c([N+](=O)[O-])cc(C(C)(C)C)cc1[N+](=O)[O-]`, the growth was 106% with SR leukemia; 112% with RPMI-8226 leukemia; 98.6% in the assay on OVCAR-8 ovarian; 91.1% in the assay with OVCAR-5 ovarian; 92.3% in the assay with SK-OV-3 ovarian; 112% in the assay with IGROV1 ovarian. For the same compound, the values for the growth in the assay on OVCAR-3 ovarian, in the assay with HS 578T breast and in the assay on NCI/ADR-RES ovarian were 101%, 99.5% and 103%, respectively.

With `CC(C)[N+](C)(CCOC(COc1ccccc1)COc1ccccc1)C(C)C`, the growth was 91.5% with SR leukemia; 49.3% in the assay on RPMI-8226 leukemia; 104% in the assay with OVCAR-8 ovarian; 104% with OVCAR-5 ovarian; 105% with SK-OV-3 ovarian; 76.6% with IGROV1 ovarian. Also, the growth in the assay on OVCAR-3 ovarian was 75.4%; with HS 578T breast, 105%; with NCI/ADR-RES ovarian, 107%.

Consider `COc1ccccc1OCC(=O)N1CCCCCC1`, for which the growth in the assay on SR leukemia is 95.1%; in the assay with RPMI-8226 leukemia, 101%; with OVCAR-8 ovarian, 97.2%; with OVCAR-5 ovarian, 94.8%; with SK-OV-3 ovarian it was 109%; in the assay on IGROV1 ovarian, 104%. In addition, the values for the growth in the assay on HS 578T breast and in the assay with NCI/ADR-RES ovarian were 107% and 103%, respectively.

Take `O=S(=O)(NCCNc1nccc(-c2c(-c3cccc(F)c3)nc3occn23)n1)c1cccc2ccccc12`: the growth with SR leukemia was 41.6%; with RPMI-8226 leukemia, 21.7%; with OVCAR-8 ovarian it was 58.4%; in the assay on OVCAR-5 ovarian it was 116%; in the assay with SK-OV-3 ovarian, 69%; in the assay on OVCAR-3 ovarian, 71.7%. Moreover, the growth was 64.9% with HS 578T breast and 48.8% in the assay on NCI/ADR-RES ovarian.

`NS(=O)(=O)c1cccc(NC(=O)C(=O)C2C(=O)Nc3ccccc32)c1` (stereo not drawn): the growth was 47.7% in the assay with RPMI-8226 leukemia; 106% in the assay on OVCAR-8 ovarian; 96% in the assay with OVCAR-5 ovarian; 102% with OVCAR-4 ovarian; 106% in the assay on SK-OV-3 ovarian; 76.4% in the assay with IGROV1 ovarian. Moreover, the growth with OVCAR-3 ovarian is 96.6%; in the assay on HS 578T breast, 101%; in the assay on NCI/ADR-RES ovarian, 97.5%.

In the case of `COC(=O)N[C@H]1CCc2cc(OC)c(OC)c(OC)c2-c2ccc(SC)c(=O)cc21`, the growth is 3.05% (active) in the assay with SR leukemia; 9.33% (active) in the assay with OVCAR-8 ovarian; 9.44% (active) with OVCAR-5 ovarian; 39.8% with OVCAR-4 ovarian; 24.6% with SK-OV-3 ovarian; 19.9% in the assay on IGROV1 ovarian. For the same compound, the growth in the assay on OVCAR-3 ovarian was -20.6% (active); with HS 578T breast, 2.61% (active); in the assay with NCI/ADR-RES ovarian it was -22% (active).

In the case of `Cc1c(C2=CCCCC2)c2ccccn2c1C(=O)c1cccc(S(=O)(=O)N2CCOCC2)c1`, the growth with RPMI-8226 leukemia was 46.9%; with OVCAR-8 ovarian it was 94.9%; with OVCAR-5 ovarian it was 106%; in the assay on OVCAR-4 ovarian, 52.2%; in the assay on SK-OV-3 ovarian, 92.6%; in the assay on IGROV1 ovarian, 75.7%. In addition, the results for the growth in the assay on OVCAR-3 ovarian, in the assay on HS 578T breast and with NCI/ADR-RES ovarian were 73%, 75.8% and 60.5%, respectively.

`COc1cc(C(=O)c2cnc(-c3ccc4cc[nH]c4c3)[nH]2)cc(OC)c1OC`: the growth in the assay on SR leukemia was 6.26% (active); with RPMI-8226 leukemia it was -0.63% (active); in the assay with OVCAR-5 ovarian, 32.2%; in the assay with OVCAR-4 ovarian, 39.3%; with SK-OV-3 ovarian it was 23.5%; with IGROV1 ovarian, 26.3%. For the same compound, the figures for the growth in the assay on OVCAR-3 ovarian, with HS 578T breast and with NCI/ADR-RES ovarian were -34.2% (active), 20.6% and 8.52% (active), respectively.

`COc1cc(OC)cc(C2C3=C(COC3=O)Nc3cc(OC)ccc32)c1` (stereo not drawn): the growth is 8.35% (active) in the assay on SR leukemia; 8.63% (active) with OVCAR-8 ovarian; 39.5% in the assay on OVCAR-5 ovarian; 49.4% with OVCAR-4 ovarian; -3.6% (active) in the assay on SK-OV-3 ovarian; 42.2% with IGROV1 ovarian. The growth with OVCAR-3 ovarian was -50% (active); in the assay on HS 578T breast, 68.1%; with NCI/ADR-RES ovarian it was -18.6% (active).

For `CCCN=C(N)c1ccc(NC(=O)c2ccc(C(=O)Nc3ccc(C(N)=NCCC)cc3)cc2)cc1`, the growth in the assay on RPMI-8226 leukemia is 90.6%; in the assay on OVCAR-8 ovarian, 95.7%; in the assay with OVCAR-5 ovarian, 94.8%; in the assay with OVCAR-4 ovarian it was 99.7%; with SK-OV-3 ovarian, 95.6%; with IGROV1 ovarian, 96.6%. Moreover, the growth was 102% in the assay with OVCAR-3 ovarian, 102% in the assay on HS 578T breast and 98.4% in the assay with NCI/ADR-RES ovarian.
